# Results filed as inconclusive are left out. Where a call stands in place of a potency, no number is given. Calls of active or inactive are those of the source. Calls follow the shape of the dose curve; as a rule, active = well fitted activation curve with a large enough effect in the repeat runs; inconclusive = weak or mixed curves; inactive = no such curve, though single readings can be large or run the other way.
# Target: Aryl hydrocarbon receptor (Homo sapiens) (UniProt P35869)
# Assay: qHTS assay to identify small molecule that activate the aryl hydrocarbon receptor (AhR) signaling pathway (AID 743085); also: nearly all actives have a fitted effect of over 15% in size;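 as to activation: HG2L7.5c1 human HepG2 liver cells with stably integrated DRE-driven firefly reporter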
# Details: HepG2 AhR-luc (HG2L7.5c1), luciferase, 24 h; series mostly up to 70.3 µM
# Source text: U.S. Tox21 Program National Center for Advancing Translational Sciences [NCATS] NIH Chemical Genomics Center [NCGC] U.S. Environmental Protection Agency [EPA] National Institutes of Environmental Health Sciences [NIEHS] National Toxicology Program [NTP] U.S. Food and Drug Administration [FDA] Tox21 Assay overview: The Aryl hydrocarbon Receptor (AhR), a member of the family of basic helix-loop-helix transcription factors, is crucial to adaptive responses to environmental changes. AhR mediates cellular responses to environmental pollutants such as aromatic hydrocarbons through induction of phase I and II enzymes but also interacts with other nuclear receptor signaling pathways. A cell based HepG2-AhR-luc assay (HG2L7.5c1 cell line, developed by Dr. Michael S. Denison, University of California at Davis, was used to assess the activation of AhR. HepG2 (human hepatocellular carcinoma) cells were stably transfected with an Ah receptor-responsive firefly luciferase reporter gene plasmid containing 20 dioxin responsive elements and luciferase reporter gene. Increased luciferase activity can be used to identify the compounds that induce AhR activation.
# Tox21 Assay Protocol Summary: 4000 cells in 5 uL/well were dispensed into white wall/solid bottom 1536-well plates using a Multidrop Combi (Thermo Fisher Scientific Inc., Waltham, MA) dispenser. After the assay plates were incubated at 37C for 5 h, 23 nL of compound or DMSO vehicle was transferred to the assay plates by a pintool station (Kalypsys, San Diego, CA). The plates were incubated at 37C for 24 hr. After 1 ul/well of CellTiter-Fluor reagent (Promega, Madison, WI) was added into the assay plates using a Flying Reagent Dispenser (FRD) (Aurora Discovery, CA), the assay plates were incubated at 37C for 30 min. The fluorescence intensity in the plates was measured using a ViewLux plate reader (PerkinElmer, Shelton, CT), followed by the addition of 4 uL of ONE-Glo Luciferase Assay reagent (Promega) using an FRD (Aurora Discovery). After the assay plates were incubated at room temperature for 30 min, luminescence intensity was measured using a ViewLux plate reader (Perkin Elmer).
# Potency is read from the fitted curve at half-maximal effect.
# Chain of Aryl hydrocarbon receptor (Homo sapiens) (P35869 whole entry, looked up): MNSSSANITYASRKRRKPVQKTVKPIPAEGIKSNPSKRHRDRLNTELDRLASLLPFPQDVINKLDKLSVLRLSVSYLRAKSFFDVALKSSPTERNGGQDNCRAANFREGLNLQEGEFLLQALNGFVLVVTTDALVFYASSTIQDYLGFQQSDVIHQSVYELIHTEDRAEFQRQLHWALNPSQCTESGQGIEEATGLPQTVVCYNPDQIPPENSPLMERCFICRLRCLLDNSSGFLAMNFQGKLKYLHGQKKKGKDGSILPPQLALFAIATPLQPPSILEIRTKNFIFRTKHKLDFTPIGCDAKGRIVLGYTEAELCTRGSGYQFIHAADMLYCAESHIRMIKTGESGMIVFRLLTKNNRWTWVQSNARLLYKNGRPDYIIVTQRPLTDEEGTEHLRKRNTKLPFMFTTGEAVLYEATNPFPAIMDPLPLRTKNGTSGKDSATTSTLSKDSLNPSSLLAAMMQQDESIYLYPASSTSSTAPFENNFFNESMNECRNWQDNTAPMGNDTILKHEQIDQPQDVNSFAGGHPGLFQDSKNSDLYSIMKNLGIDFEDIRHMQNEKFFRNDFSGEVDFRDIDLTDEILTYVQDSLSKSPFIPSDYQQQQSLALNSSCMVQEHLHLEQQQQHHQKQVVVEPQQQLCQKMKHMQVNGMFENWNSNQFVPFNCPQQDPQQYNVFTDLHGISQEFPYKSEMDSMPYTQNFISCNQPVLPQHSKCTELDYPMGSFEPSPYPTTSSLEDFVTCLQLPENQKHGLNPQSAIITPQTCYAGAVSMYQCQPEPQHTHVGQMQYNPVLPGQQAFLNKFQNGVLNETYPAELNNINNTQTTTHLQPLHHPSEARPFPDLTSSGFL
row,Compound,Potency
1,CCOP(=S)(OCC)SCSc1ccc(Cl)cc1,inactive
2,N#CC(O)c1ccccc1 (stereo not given),inactive
3,CCOC(=O)N(C)C(=O)CSP(=S)(OCC)OCC,15.4 µM (active)
4,CCOC(=O)CP(=O)(OCC)OCC,inactive
5,Oc1c(Cl)cccc1Cl,inactive
6,CNC(=O)Oc1c(C(C)(C)C)cc(C)cc1C(C)(C)C,inactive
7,CCOP(=O)(N=C1SCCS1)OCC,inactive
8,CCOc1nc(C(Cl)(Cl)Cl)ns1,inactive
9,O=C1OC(c2ccc(O)c(S(=O)(=O)O)c2)(c2ccc(O)c(S(=O)(=O)O)c2)c2c(Br)c(Br)c(Br)c(Br)c21,inactive
10,O=C(Nc1ccccc1)N(Cc1ccc(Cl)cc1)C1CCCC1,54.5 µM (active)
11,CC1=C(C(=O)Nc2ccccc2)S(=O)(=O)CCO1,inactive
12,OC(c1ccccc1)(c1ccccc1)C1CCNCC1,inactive
13,CC(=O)Nc1cc([As](=O)(O)O)ccc1O,inactive
14,COc1ccc2c(c1OC)CN1CCc3cc4c(cc3C1C2)OCO4 (stereo not given),0.403 µM (active)
15,CC1(C)COP(Oc2ccccc2)OC1,inactive
16,CNC(=O)O/N=C(\C)SC,inactive
17,CC(C)CP(=S)(S)CC(C)C,inactive
18,CNNC,inactive
19,C[N+](=O)[O-],inactive
20,CC(C)[N+](=O)[O-],inactive

row,Compound,Potency
1,CN(C)CCc1ccc(O)cc1,inactive
2,ClCC(Cl)Cl,inactive
3,CCCSC(=O)N(CCC)CCC,inactive
4,CCCCOC(=O)[C@@H](C)Oc1ccc(Oc2ccc(C#N)cc2F)cc1,inactive
5,CCN(CC)C(C)C(=O)c1ccccc1 (stereo not given),inactive
6,C[C@]1(O)CC[C@H]2[C@@H]3CCC4=CC(=O)CC[C@]4(C)[C@@]3(F)[C@@H](O)C[C@@]21C,inactive
7,CCSC(=O)N(CC)C1CCCCC1,inactive
8,N#CC(CCc1ccc(Cl)cc1)(Cn1cncn1)c1ccccc1 (stereo not given),inactive
9,CCCCc1ccc(O)cc1,inactive
10,CC(C=O)Cc1ccc2c(c1)OCO2 (stereo not given),inactive
11,COC(C)(C)C,inactive
12,COc1cc2c(cc1OC)[C@@]13CCN4CC5=CCO[C@H]6CC(=O)N2[C@H]1[C@H]6[C@H]5C[C@H]43,inactive
13,Cc1ncc(CNC(=O)N(CCCl)N=O)c(N)n1,inactive
14,C[C@]12CC[C@H]3[C@@H](CC=C4C[C@@H](O)CC[C@@]43C)[C@@H]1CC[C@@H]2O,inactive
15,CCN(Cc1ccc(Cl)nc1)/C(=C/[N+](=O)[O-])NC,inactive
16,CC(Cl)(Cl)[N+](=O)[O-],inactive
17,CC(=O)[C@H]1CC[C@H]2[C@@H]3CC[C@H]4C[C@H](O)CC[C@]4(C)[C@H]3C(=O)C[C@]12C,inactive
18,[As]#[In],inactive
19,CC(COc1ccc(Oc2ccccc2)cc1)Oc1ccccn1 (stereo not given),inactive
20,COc1ccc(C(=O)N2CCCC2=O)cc1,inactive

# Source: PubChem BioAssay (Tox21)
